Hits are enriched below; roughly 7.8% of the tested compounds scored in any of these assays.
HCMV antiviral – inhibitors of human cytomegalovirus; HFF cells, HCMV-luciferase reporter, 72 h; stronger effect = lower value; activity change, negative = inhibition, % at 57.5 µM; 410,000 compounds, 4.5% hits; AID 1259415; in the data active = activity change below about -60%; inconclusive = no clear call, values can overlap the other calls; inactive = above about -39%
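Two compound doses tested in HFFs infected with HCMV-luciferase, MOI 1 PFU/cell, 72 h at 37C. Lysate luminescence read with OneGlo; data normalized against buffer-only and 10uM Salinomycin inhibitor controls.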
VACV Venus inh – vaccinia inhibition (Venus reporter); Vaccinia virus Venus reporter expression, fluorescence; Potency, µM (highest dose often 36.5 µM), usual class: inhibitors; 330,000 compounds, 0.46% hits; AID 720580; calls by dose curve; tested in A549 cells; note: nearly all actives have a fitted effect of over 30% in size
VACV mCherry inh – inhibitors of vaccinia virus infection (mCherry reporter signal); 310,000 compounds, 0.63% hits; Vaccinia virus mCherry reporter infection, fluorescence; AID 720579; Potency, µM (top dose mostly 36.5 µM), hits mostly inhibitors; calls by dose curve; tested in A549 cells; note: nearly all actives have a fitted effect of over 35% in size
Lassa entry inh – Lassa virus entry inhibition. Lassa virus pseudotype entry inhibition, cell reporter. Potency, µM (doses to about 37.9 µM), most hits filed as inhibitors. 300,000 compounds, 1.2% hits. AID 540256; calls by dose curve; tested in HEK293 cells; note: nearly all actives have a fitted effect of over 50% in size
HCV inh – blocks hepatitis C virus; Huh7.5.1 HCVcc-Cre infection, luciferase reporter, 44 h; 340,000 compounds, 3.4% hits; Potency, µM (top dose mostly 41.8 µM), actives largely listed as inhibitors; active = well fitted inhibition curve with a large enough effect; inconclusive = small, poorly fitted or top-dose-only effect, or another doubt; inactive = no such curve, though single readings can be large or run the other way
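Antiviral activity was scored by luciferase reporter output from cells infected with HCVcc-Cre (~0.5 moi) in presence of compound, 44 h infection period, cells seeded 1,000/well 4 h prior.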
MARV entry inh – inhibitors of Marburg virus binding or cell entry. Marburg virus pseudotyped entry inhibition, cell reporter. Potency, µM (series often up to 37.8 µM), usual class: inhibitors. 300,000 compounds, 1.8% hits. AID 540276; calls by dose curve; tested in HEK293 cells
Hits are given with their value; – = inactive; ? = inconclusive; · = no result shown.

SMILES	HCMV antiviral	VACV Venus inh	VACV mCherry inh	Lassa entry inh	HCV inh	MARV entry inh
Cc1ccc(C)c(N2CCN(CCCNC(=O)c3nnc(Cc4ccc(F)cc4Cl)o3)CC2)c1	–	–	–	?	·	?
C=CCOC(=O)C1=C(C)NC(SCC(N)=O)=C(C#N)C1c1ccc(C)cc1 (stereo not drawn)	–	·	·	·	–	·
c1cn(-c2ncnc3sc4c(c23)CCCC4)cn1	-70	?	·	–	–	–
CC(=O)N1CCC[C@H]1C(=O)NCC1Cc2cc(-c3cccc(OC(F)(F)F)c3)ccc2O1 (stereo partly drawn)	·	–	–	·	·	·
CC(=O)c1cccc(NC(=O)C2CCCN(C(=O)c3cnn(-c4ccccc4)c3-n3cccc3)C2)c1 (stereo not drawn)	–	–	–	–	·	?
c1ccc(CCc2nnc3n2CCN(Cc2ccc4ccccc4n2)CC3)cc1	·	–	–	·	·	·
O=C(CCc1ccccc1)N1CCc2c([nH]c3ccccc23)C1c1ccc(Cl)cc1 (stereo not drawn)	-68	–	–	?	·	·
C[C@H](CO)N1C[C@H](C)[C@@H](CN(C)C)Oc2c(NS(=O)(=O)c3ccc(F)cc3)cccc2C1=O	-73.0	–	–	·	–	·
CC(C)C[C@H]1CNC(=O)C(=O)N1C[C@@H]1CCCN1C[C@H](Cc1ccc(O)cc1)N1C[C@H](Cc2ccccc2)N(CC2CCCCCC2)C(=O)C1=O	–	–	–	·	·	·
COC(=O)NNC(=O)COc1ccc(Cl)cc1	-108.4	·	·	?	–	–
CC(=O)c1ccc(NC(=O)CSc2cn(CC(=O)N3CCCCC3)c3ccccc23)cc1	–	–	–	–	·	·
S=C(NCc1ccncc1)Nc1ccc(Cl)cc1Cl	?	·	·	–	–	–
CCOC(=O)/C=C/[C@@H](CCC(=O)OC)NC(=O)C(F)(F)F	–	·	·	·	·	·
COc1ccc(-c2nc(-c3ccccn3)ncc2S(C)(=O)=O)cc1	-61	–	–	–	–	–
CCN(C[C@H]1N[C@@](C)(C(=O)OC)[C@H]2C(=O)N(C)C(=O)[C@@H]12)C(=O)Nc1ccc(OC)cc1	–	–	–	·	2.5µM	·
CN(C)CCCNC(=O)/C(=C/c1ccc(-c2ccc([N+](=O)[O-])cc2)o1)NC(=O)c1ccccc1	–	·	·	·	?	·
Cc1cc(O)c(C(c2ccc(Cl)cc2)N2CCN(c3ccccc3)CC2)c(=O)n1Cc1ccco1 (stereo not drawn)	–	–	–	–	·	·
CCOCCCNC(=O)C(c1ccc(OC)cc1)N(Cc1cccs1)C(=O)c1ccc(NC(C)=O)cc1 (stereo not drawn)	–	–	–	?	·	?
COCCNC(=S)N/N=C/c1c2ccccc2cc2ccccc12	–	–	?	–	?	?
COc1cc(C2C(C#N)=C(N)Oc3cc(N(C)C)ccc32)cc2c1OCO2 (stereo not drawn)	-78	?	?	0.52µM	–	?
O=C(Nc1ccc(N2CCOCC2)cc1)c1cc2c(s1)CCCCC2	–	–	–	–	11.2µM	?
CCN1CCN(Cc2ccc(NC(=O)c3cc(NC(=O)c4cc(-c5ccc(OC)cc5)n[nH]4)cc(OC)c3)cc2C(F)(F)F)CC1	–	10µM	?	·	?	·
COC(=O)C1=NNC(C(=O)c2ccco2)C1c1ccc(OC)cc1 (stereo not drawn)	-64	·	·	·	–	·
C=CCn1c(C)cc(C(=O)CSc2nc3ccccc3c(=O)[nH]2)c1C	–	?	?	?	–	?
c1cnc(N2CCN(c3nc4ccccc4n4cnnc34)CC2)nc1	–	·	·	–	–	–
SMILES	HCMV antiviral	VACV Venus inh	VACV mCherry inh	Lassa entry inh	HCV inh	MARV entry inh
O=C(CSc1oc(-c2ccc(F)cc2)nc1S(=O)(=O)c1ccccc1)NC1CCCCC1	–	?	–	?	·	–
Cc1cccn2c(=O)c3cc(C(=O)NCC4CCCO4)c(=N)n(C4CCCCC4)c3nc12 (stereo not drawn)	–	–	–	?	?	?
O=c1ccsc2ccccc12	–	–	–	–	–	–
COc1ccc(-c2csc(-c3c(N)c(C(=O)c4ccccc4)n4ccccc34)n2)cc1OC	–	–	–	–	·	–
Cc1[nH]c2ccccc2c1C1N2CC3(C)CN1CC(C)(C2)C3=O (stereo not drawn)	–	–	–	–	·	–
CCOc1ccc(S(=O)(=O)n2nc(C)c(S(=O)(=O)N3CCCCCC3)c2C)cc1	–	–	–	–	·	·
CN(C)CCOC1(Cc2ccc(F)cc2)CCC(C(C)(C)C)CC1 (stereo not drawn)	?	?	–	?	–	11µM
CC(=O)N1CCc2cc(S(=O)(=O)N3CCc4ccccc43)ccc21	-68	?	–	?	?	?
Cc1ccc2nc(N/N=C/c3ccccc3C#N)nc(-c3ccccc3)c2c1	?	–	–	?	?	13µM
COc1ccc2[nH]c(C)cc(=O)c2c1	–	–	·	–	–	–
Cc1cccc2cc(C#N)c(SCC(=O)N3CCC(C)CC3)nc12	–	–	·	–	?	–
CSc1nc2nccc(-c3ccc(Oc4ccccc4)cc3)n2n1	–	?	·	16µM	11µM	?
CC(C)C[C@H](NC(=O)[C@H](Cc1ccccc1)NC(=O)c1cnccn1)B(O)O	-98.7	·	·	·	·	·
COc1ccccc1NC(=O)N1CCN(c2ccc(F)cc2)CC1	–	–	–	–	–	–
COc1cc(S(=O)(=O)N2CCN(C(=O)c3ccco3)CC2)ccc1Cl	–	·	·	·	–	·
O=C(Nc1ccccc1N1CCOCC1)c1cc2c(s1)CCCCC2	–	–	–	?	–	?
NS(=O)(=O)c1ccc(CCNC(=O)CN2CCN(c3cccc(Cl)c3)CC2)cc1	-89	?	?	–	?	?
CN(CC(=O)O)c1ccc(/C=C2\C=Cc3ccccc32)cc1	·	–	–	·	·	·
O=C(NN=Cc1c(O)ccc2ccccc12)C1CC1	–	?	?	?	?	?
CSc1nnc(NC(=O)c2nc(S(=O)(=O)Cc3ccccc3F)ncc2Cl)s1	-96	–	–	?	?	?
CCOc1ccc(-n2c(SC(C)C(=O)OC)nc3c([nH]c4ccccc43)c2=O)cc1 (stereo not drawn)	–	–	–	?	·	·
Cc1cc(C)cc(NC(=O)CCc2nnc3n(C)c(=O)c4sccc4n23)c1	–	–	–	–	·	–
COC(=O)N[C@H](C(C(=O)OC)=C(C)NCc1ccccc1)c1cccc(F)c1	·	·	·	·	·	–
CC1CCC(NC(=O)c2nn(C)c3c2CS(=O)(=O)c2ccccc2-3)CC1 (stereo not drawn)	–	·	·	·	–	·
CCc1ccc(-c2cc(C(F)(F)F)n3nc(C(=O)Nc4cnn(Cc5ccc(C)cc5)c4)cc3n2)s1	·	·	·	?	11µM	9.2µM
SMILES	HCMV antiviral	VACV Venus inh	VACV mCherry inh	Lassa entry inh	HCV inh	MARV entry inh
Cc1ccc(Cl)cc1NC(=O)Cn1c(=O)n(Cc2ccccc2)c(=O)c2oc3ccccc3c21	–	?	?	–	·	·
Cc1cc2c(NC3CCCCC3)ncnc2s1	?	–	–	?	10µM	?
Cc1ccc(-c2onc(C)c2C)cc1S(=O)(=O)N1CCOc2ccc(Cl)cc21	-62	–	–	–	·	·
N=C(N)SCc1ccc(Cl)cc1Cl	–	–	–	?	11.2µM	?
Nc1nc(COC(=O)CCC(=O)c2ccccc2)nc(Nc2ccccc2)n1	–	–	–	–	–	–
CCN(CC)c1cc(C)c2cc(NC(=O)c3cc(OC)cc(OC)c3)ccc2n1	-85	–	–	?	·	–
CCCOc1nc2c(c(=O)n(C)c(=O)n2C)n1Cc1cccc2ccccc12	-91	–	–	–	?	?
C(=C\c1nc(N2CCCC2)c2ccccc2n1)/c1ccccc1	-72	?	?	?	?	7.1µM
Cc1cc(C)n(CCC(=O)N/N=C/c2c(O)ccc3ccccc23)n1	-83	·	·	·	?	·
